Pol beta inh: blocks human DNA polymerase beta activity; P06746; Pol beta primer extension/strand displacement, fluorescence kinetic; Potency, µM (titrated, usually from 114 µM), inactives show top-dose activity change, negative = inhibition, usual class: inhibitors; 340,000 compounds, 1.3% hits; AID 485314; note: potency is the fitted concentration of half-maximal effect; % is set by controls: 0 for no effect and ±100 for the full control effect
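Kinetic readout of DNA synthesis with strand displacement by Pol beta. Compound and 10 nM enzyme sit 15 min at room temperature; 50 nM substrate starts the reaction, read immediately and at 10 min.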
Pol kappa inh-1: blocks human DNA polymerase kappa activity | Potency, µM (titrated, usually from 107 µM), for the others: at the top dose activity, negative = inhibition, usual class: inhibitors | 400,000 compounds, 0.53% hits | purified Pol kappa, fluorescent DNA synthesis assay, 10 min | Q9UBT6; note: potency is the fitted concentration of half-maximal effect; % is set by controls: 0 for no effect and ±100 for the full control effect
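Inhibition of 10 nM Pol kappa is measured by a fluorescent read-out at 0 and 10 min following addition of 50 nM substrate (final), with a 15-min room-temperature compound preincubation.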
Pol eta inh-1: DNA polymerase eta (human) inhibition; Q9Y253; recombinant Pol eta, fluorescent DNA replication assay; Potency, µM (doses to about 114 µM), for the others: top-dose activity change, negative = inhibition, actives largely listed as inhibitors; 390,000 compounds, 1.2% hits; note: potency is the fitted concentration of half-maximal effect; % is set by controls: 0 for no effect and ±100 for the full control effect
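Pol eta at 10 nM preincubated with compounds 15 min at room temperature; reaction started with fluorescent substrate (50 nM final) and read kinetically at 0 and 10 min.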
WRN inhibitor: inhibitors of human WRN helicase. AID 651768. WRN helicase unwinding, fluorescent forked duplex, kinetic. Potency, µM (series often up to 114 µM), without a hit: at the top dose activity change, negative = inhibition, hits mostly inhibitors. 360,000 compounds, 0.46% hits; note: potency is the fitted concentration of half-maximal effect; % is set by controls: 0 for no effect and ±100 for the full control effect; nearly all actives have a fitted effect of over 55% in size
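Kinetic fluorescence helicase assay: unwinding of a quenched forked DNA duplex (100 nM final) with 2 mM ATP final raises red fluorescence (525/598 nm). Compounds sat 15 min at room temperature with 20 nM WRN beforehand.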
FEN1 inh: blocks human flap endonuclease 1; P39748; Recombinant FEN1 flap cleavage, fluorescence, 15 min; Potency, µM (series often up to 114 µM), inactives show at the top dose activity change, negative = inhibition, usual class: inhibitors; 390,000 compounds, 0.35% hits; note: potency is the fitted concentration of half-maximal effect; % is set by controls: 0 for no effect and ±100 for the full control effect; nearly all actives have a fitted effect of over 65% in size
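Compounds are tested as a concentration series against 10 nM FEN1; after a 15 min room-temperature preincubation, 50 nM substrate starts cleavage, with plate reads at 0 and 15 min. Normalized responses are fitted by a Hill equation.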
Pol iota inh: inhibitors of human DNA polymerase iota; Q9UNA4; Pol iota fluorescent replication assay, 10 min; Potency, µM (doses to about 115 µM), for the others: top-dose activity, negative = inhibition, usual class: inhibitors; 390,000 compounds, 1% hits; AID 588590; note: potency is the fitted concentration of half-maximal effect
Target sequence (Q9UNA4 whole entry, looked up): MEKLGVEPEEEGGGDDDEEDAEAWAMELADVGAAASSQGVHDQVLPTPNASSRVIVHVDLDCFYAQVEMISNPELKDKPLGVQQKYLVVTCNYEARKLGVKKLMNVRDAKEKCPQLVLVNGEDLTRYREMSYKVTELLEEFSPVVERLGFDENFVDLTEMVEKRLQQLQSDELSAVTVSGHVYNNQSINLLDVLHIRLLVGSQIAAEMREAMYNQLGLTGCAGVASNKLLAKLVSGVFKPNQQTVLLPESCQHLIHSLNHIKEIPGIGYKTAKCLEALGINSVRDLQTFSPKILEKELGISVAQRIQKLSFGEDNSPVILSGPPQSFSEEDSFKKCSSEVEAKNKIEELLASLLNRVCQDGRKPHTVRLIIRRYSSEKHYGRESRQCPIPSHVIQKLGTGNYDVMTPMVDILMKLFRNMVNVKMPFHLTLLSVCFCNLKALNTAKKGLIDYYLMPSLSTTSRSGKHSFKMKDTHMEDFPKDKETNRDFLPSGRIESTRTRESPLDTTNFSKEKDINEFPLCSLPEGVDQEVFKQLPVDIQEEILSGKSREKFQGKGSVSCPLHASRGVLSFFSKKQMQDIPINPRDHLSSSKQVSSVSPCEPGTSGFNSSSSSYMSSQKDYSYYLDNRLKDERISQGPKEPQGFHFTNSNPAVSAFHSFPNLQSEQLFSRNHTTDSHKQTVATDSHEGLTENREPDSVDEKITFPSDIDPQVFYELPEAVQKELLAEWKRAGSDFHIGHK
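Pol iota at 10 nM preincubated 15 min with compounds at room temperature; reaction started with fluorescent substrate, 50 nM final. Fluorescence read kinetically at 0 and 10 min; buffer-only wells as negative control.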
GALK inh confirm: confirmation of human galactokinase (GALK) inhibitors; 150 compounds, 70% hits; purified GALK, Kinase-Glo ATP depletion luminescence; shares compounds with Pol eta inh-1; Potency, µM (doses to about 115 µM), inactives show top-dose activity, negative = inhibition, actives largely listed as inhibitors; AID 2015
Redox cycling: counter-screen for GALK inhibitors: redox cycling H2O2 generation. Phenol red-HRP H2O2 redox cycling, absorbance 600 nm. shares compounds with Pol eta inh-1. Potency, µM (series often up to 115 µM), inactives show at the top dose activity change, negative = H2O2 signal, usual class: inhibitors. 150 compounds, 40% hits
HEK293 tox: HEK-293 cytotoxicity, GALK inhibitor secondary. shares compounds with Pol eta inh-1. HEK-293 viability, ATP luminescence (CellTiter-Glo), 24/48 h. Potency, µM (highest dose often 46.1 µM), for the others: at the top dose activity change, negative = cytotoxicity, actives largely listed as inhibitors. 170 compounds, 10% hits. AID 2547; note: potency is the fitted concentration of half-maximal effect; % is set by controls: 0 for no effect and ±100 for the full control effect
Pol kappa inh-2: confirmation of human DNA polymerase kappa inhibitors. shares compounds with Pol eta inh-1. purified Pol-kappa, fluorescent strand-displacement substrate. Potency, µM, most hits filed as inhibitors. 920 compounds, 76% hits. AID 720501; note: potency is the fitted concentration of half-maximal effect
Pol eta inh-2: confirmation of human DNA polymerase eta inhibitors; Potency, µM, hits mostly inhibitors; 2,600 compounds, 64% hits; shares compounds with Pol eta inh-1; AID 720502; Pol eta primer extension, TAMRA/BHQ fluorescence, 10 min; note: potency is the fitted concentration of half-maximal effect
* = called active by the depositor; ? = inconclusive; . = no result given; [ ] = another dose, or the depositor's remark. This is a sample that favours compounds with a hit; in the whole collection about 2.4% have one here. Calls come from the whole dose curve; as a rule, active = well fitted curve in the direction sought with a large enough effect; inconclusive = small, poorly fitted or top-dose-only effect, or another doubt; inactive = no such curve, though single readings can be large; an effect the other way counts as inactive or inconclusive.

SMILES	Pol beta inh	Pol kappa inh-1	Pol eta inh-1	WRN inhibitor	FEN1 inh	Pol iota inh	Pol eta inh-2	others
COc1cccc(NC(=O)c2cc(-c3ccco3)nc3ccccc23)c1	.	?	?	-5%[11.6 µM]	14%	?	.
O=C(O)/C(=C/c1ccco1)NC(=O)c1ccccc1	40µM*	-39%	11µM*	-16%	-15%	?	?	Pol kappa inh-2=47*
CC1(C)CC(=O)C2=C(C1)NC(Nc1nc3ccccc3o1)=NC21CCCC1	2%	0%	-11%	-2%	-16%	6%	.	GALK inh confirm=?;Redox cycling=-22%;HEK293 tox=1%
COc1cc(C(=O)OCC(=O)NCc2ccco2)cc(OC)c1OC	?	-15%	?	-12%	2%	?	.
CC[C@H](C)[C@H](NC(=O)[C@H](Cc1ccc(O)cc1)NC(=O)[C@H](CCCNC(=N)N)NC(=O)[C@H](CCCNC(=N)N)NC(=O)[C@H](CC(C)C)NC(=O)[C@H](CC(=O)O)NC(=O)[C@H](C)NC(=O)[C@H](C)NC(=O)[C@H](Cc1ccc(O)cc1)NC(=O)[C@H](CCC(N)=O)NC(=O)[C@H](C)NC(=O)[C@H](CCSC)NC(=O)[C@H](CCC(N)=O)NC(=O)[C@H](CCC(=O)O)NC(=O)[C@@H]1CCCN1C(=O)[C@@H](NC(=O)[C@H](C)NC(=O)[C@H](CC(N)=O)NC(=O)[C@H](CC(=O)O)NC(=O)CNC(=O)[C@@H]1CCCN1C(=O)[C@H](Cc1ccc(O)cc1)NC(=O)[C@@H](NC(=O)[C@@H]1CCCN1C(=O)[C@H](CCC(=O)O)NC(=O)[C@H](CC(C)C)NC(=O)[C@@H]1CCCN1C(=O)[C@H](C)N)C(C)C)[C@@H](C)O)C(=O)N[C@@H](CC(N)=O)C(=O)N[C@@H](CCSC)C(=O)N[C@@H](CC(C)C)C(=O)N[C@H](C(=O)N[C@@H](CCCNC(=N)N)C(=O)N1CCC[C@H]1C(=O)N[C@@H](CCCNC(=N)N)C(=O)N[C@@H](Cc1ccc(O)cc1)C(N)=O)[C@@H](C)O	.	18%[60.1 µM]	.	.	.	.	.
CCN(CC)C(=O)N1CCN(/[N+]([O-])=N/Oc2ccc([N+](=O)[O-])cc2[N+](=O)[O-])CC1	.	0%	.	.	?	?	.
O=C(O)c1cc(NN=C2c3ccccc3-c3ccccc32)ccc1Cl	50µM*	?	22µM*	?	?	?	38*
N#C/C(=C(/O)COc1ccc(Cl)cc1)c1nc2ccccc2s1	-20%	-6%	5%	-2%[57.1 µM]	-3%	16%	.	GALK inh confirm=?;Redox cycling=1%;HEK293 tox=-12%
CCOc1ccc(CNC(=O)CCS(=O)(=O)c2cc3c4c(c2)CCN4C(=O)CC3)cc1OC	3%	1%	-8%	.	19%	17%	.
Cc1cc(=O)oc2c(CN3CCC(C)CC3)c(O)c(Cl)cc12	16µM*	?	13µM*	?	-13%	?	?
COc1ccccc1-c1nn2c(-c3cc(-c4ccccc4)n[nH]3)nnc2s1	.	8%	.	.	5%	-1%	.
N#CCCn1c(=O)c(-c2cccs2)nc2cnc(N3CCOCC3)nc21	.	-6%[60.1 µM]	.	.	.	.	.
Cc1cc(C)nc(NS(=O)(=O)c2ccc(NC(=O)COc3ccc(C(C)(C)C)cc3)cc2)n1	1%	-15%	-12%	.	-4%	3%	.
Cc1ccc(C(=O)N/C(=C/c2ccco2)C(=O)Nc2cccc(C(=O)O)c2)cc1	1%	?	22µM*	-24%	-32%	?	?
CC(=O)/C(N=Nc1ccc(C(=O)O)cc1)=C(\C)O	23%	-3%	0%	-3%	10%	36%	.
CSc1ccc(/C=C2\CCn3c2nc2cc(C(=O)O)ccc2c3=O)cc1	-2%	-10%	50µM*	-15%[11.6 µM]	?	92%	?
CN(C(=O)CSc1nnc(-c2ccccc2F)o1)C1CCCCC1	-25%	6%	-14%	.	-4%	28%	.
S=c1[nH]nc(Cc2sc(-c3ccccc3)nc2-c2ccccc2)o1	1%	-13%	-1%	-16%	0%	-2%	.	GALK inh confirm=33µM*;Redox cycling=-10%;HEK293 tox=-6%
NC(=S)n1[nH]c(-c2ccc([N+](=O)[O-])cc2)c(N=Nc2ccccc2[N+](=O)[O-])c1=O	16µM*	-3%	6.3µM*	-21%[11.6 µM]	8%	?	.	Pol kappa inh-2=8.4*
O=C(O)c1ccccc1C=NNc1ccc([N+](=O)[O-])cn1	.	-11%	-17%	-3%	-12%	7%	.
CCOc1ccc(Cc2c(C)[nH]c3ccc(C(=O)O)cc3c2=S)cc1	?	?	50µM*	?	-1%	?	?
CCOC(=O)C1=C(CN(CC)Cc2ccccc2)NC(=O)NC1c1ccc(Cl)cc1 (centres undefined)	1%	-8%	-22%	.	-2%	4%	.
O=C(Nc1ccc(-c2nc3ccccc3o2)cc1)c1cc(-n2cnnc2)ccc1Cl	-3%	-3%	-7%	-4%	-18%	-173%	.
O=C(Nc1cc([N+](=O)[O-])ccc1O)c1cccc(C(=O)Nc2cc([N+](=O)[O-])ccc2O)c1	-1%	-25%	?	-20%[11.6 µM]	?	16%	?
CCc1cc(=O)oc2c(C)c3c(cc12)CN(CCc1ccccc1)CO3	-2%	5%	-6%	.	-2%	-10%	.
SMILES	Pol beta inh	Pol kappa inh-1	Pol eta inh-1	WRN inhibitor	FEN1 inh	Pol iota inh	Pol eta inh-2	others
O=C(O)CCC(=O)Nc1ccc2c(c1)Cc1cc(NC(=O)CCC(=O)O)ccc1-2	45µM*	1%	25µM*	-4%[11.6 µM]	-14%	-10%	?
C/C(=N/Nc1ccc(C(=O)O)cc1)c1ccc2c(c1)Nc1ccccc1S2	.	?	18µM*	-5%[11.6 µM]	-22%	50µM*	76*	Pol kappa inh-2=38*
CCSC1=NSC2=NC(=O)/C(=C\c3coc4ccccc4c3=O)C(=N)N12	28µM*	-19%	20µM*	?	?	?	.	Pol kappa inh-2=?
COC(=O)C1C2C=CC3(CN(c4cccc(C)c4)C(=O)C13)O2 (centres undefined)	-28%	-25%	35µM*	?	2%	?	?
COC(=O)c1sccc1S(=O)(=O)N(CC(=O)Nc1cccc(C)c1C)c1ccc(C)c(C)c1	-1%	-3%	-9%	.	9%	-1%	.
O=C(O)Cc1sc(N/N=C\c2ccccc2)nc1-c1ccccc1	-24%	-44%	40µM*	-16%[11.6 µM]	-17%	?	48*	Pol kappa inh-2=27*
CCc1ccc(CNC(=O)CN2C(=O)C3CCCCN3c3ccc(C(=O)N4CCCC4)cc32)cc1 (centres undefined)	9%	-13%[60.1 µM]	-11%	.	-9%	11%	.
COc1cc(/C=C2\SC(=O)NC2=O)ccc1Oc1ccc([N+](=O)[O-])cc1[N+](=O)[O-]	89µM*	?	50µM*	-35%	?	?	?
COc1ccc(CNC(=O)CSCc2nc(-c3ccccc3C)oc2C)cc1	2%	-10%	-17%	.	-21%	35%	.
O=C(Nc1cnn(Cc2ccc(F)cc2)c1)c1cnccn1	1%	-5%	-16%	2%	-8%	7%	.
